The text below walks through data of PubChem BioAssay.

Values without a mark were called inactive. The rule behind the calls is not given here.

For the assay, the target named is Pantothenate synthetase (Mycobacterium tuberculosis (strain ATCC 25618 / H37Rv)) (UniProt P9WIL5). The assay is described as follows: Recombinant Mtb pantothenate synthetase (PanC) inhibitors, coupled enzyme, confirmatory (AID 375).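 Note: 0% = full reaction with vehicle and 100% = no enzyme background.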 The settings on record: coupled enzyme assay; at 10 µM, hits give high values.
Chain of Pantothenate synthetase (Mycobacterium tuberculosis (strain ATCC 25618 / H37Rv)) (P9WIL5 whole entry, looked up): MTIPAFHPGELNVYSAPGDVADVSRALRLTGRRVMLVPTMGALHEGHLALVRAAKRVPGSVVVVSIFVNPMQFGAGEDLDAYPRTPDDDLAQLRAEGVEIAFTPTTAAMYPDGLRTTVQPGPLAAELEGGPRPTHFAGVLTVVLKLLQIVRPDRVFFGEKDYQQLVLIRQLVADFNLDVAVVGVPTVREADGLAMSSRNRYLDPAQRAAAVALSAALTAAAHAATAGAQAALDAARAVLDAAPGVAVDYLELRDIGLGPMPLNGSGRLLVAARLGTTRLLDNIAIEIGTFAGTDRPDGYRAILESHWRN
The inhibition is the relative decrease from the control value, in per cent. Consider `Cc1cccc(NC(=O)CC(C)(C)C)c1`, for which the inhibition was 0%.

`Cc1ccc(N2C(=O)c3oc4ccccc4c(=O)c3C2c2cccc(O)c2)nc1` (configuration not stated): the inhibition was 0%.

Regarding `COc1ccccc1-n1c(SCC(=O)NC(C)(C)C)nnc1-c1ccco1`, the inhibition is 0%.

`C/C(N)=C(/C#N)C(=O)CSc1nnc(Nc2c(C)cccc2C)s1`: the inhibition was 9%.

For the compound `COc1ccc(C2C3=C(CCCC3=O)Nc3nc(SCc4ccccc4)nn32)cc1OC` (configuration not stated), the inhibition was 0%.

In the case of `CSc1nnc2c3ccccc3n(Cc3ccccc3)c2n1`, the inhibition was 7%.

Consider `Cc1ccc(C(=O)OCC(=O)c2ccc(Cl)s2)s1`, for which the inhibition is 4%.

Consider `Cc1ccc(O)c(-c2cc(C(=O)Nc3ccc(S(=O)(=O)N4CC(C)OC(C)C4)cc3)[nH]n2)c1` (configuration not stated), for which the inhibition was 5%.

For `CCOc1ccc(-c2nc(C#N)c(NCc3ccc4c(c3)OCO4)o2)cc1`, the inhibition is 3%.

With `CCOC(=O)C1=C(c2ccccc2)N2CCN=C2S1`, the inhibition is 3%.

For `O=C(NCCN1CCCC1)C1COc2ccccc2O1` (configuration not stated), the inhibition is 3%.

Take `O=C(Oc1ccc2ccc(OC(=O)N3CCOCC3)cc2c1)N1CCOCC1`: the inhibition was 0%.

As for `CC(=O)c1cc(-c2ccc(F)cc2)n(CCC(=O)Nc2cc(C)[nH]n2)c1C`, the inhibition is 4%.

In the case of `O=C(CN1C(=O)c2ccccc2C1=O)Nc1ccc(S(=O)(=O)NCC2CCCO2)cc1` (configuration not stated), the inhibition was 0%.

With `Cc1ccc(C)c(-c2nc3cc(N)ccc3o2)c1`, the inhibition is 0%.

As to `CC/C(O)=C(/C#N)c1nnc2n1CCCCC2`, the inhibition is 5%.

Regarding `N#Cc1c(NC(=O)c2ccc(Br)o2)n(-c2ccccc2)c2nc3ccccc3nc12`, the inhibition is 2%.
